Bioassay records as filed in PubChem BioAssay.
Sampled rows, rich in hits. Any-hit rate of the full collection: about 6.9%.
SW480 rereplic = A quantitative high throughput screen for small molecules that induce DNA re-replication in SW480 colon adenocarcinoma cells; 1.8% of 340,000 active; SW480 DNA re-replication, Hoechst DNA content imaging, 48 h; Potency, µM (highest dose often 46.1 µM), for the others: at the top dose re-replication activation, most hits filed as activators; also: potency is read from the fitted curve at half-maximal effect; % of control where 0% means no effect; nearly all actives have a fitted effect of over 55% in size
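Hoechst fluorescence of nuclei (405 nm excitation, 500-530 nm emission) measured by plate-scanning imager after 48 hr compound exposure at 37 C; re-replication scored as increased number of nuclei with elevated intensity.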
IL-1B inflam inh = qHTS for Inhibitors of Inflammasome Signaling: IL-1-beta AlphaLISA Primary Screen; THP-1 LPS/ATP IL-1B secretion, AlphaLISA, 16 h; hits give low values; activity change, % at 57.5 µM; 4.7% of 360,000 active; in the data active = activity change below about -50%; inconclusive = mostly about -30% to -49%; also: % is scaled to controls: 0 for no effect and ±100 for the full control effect
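Secreted IL-1B measured by AlphaLISA bead assay after 16 h compound exposure of THP-1 cells; compounds (final up to 57.5 uM) added 1 h before LPS (250 ng/mL) and ATP (1.25 mM) stimulation; lower signal means less secretion.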
Vif-A3G inh = qHTS for Inhibitors of Vif-A3G Interactions: qHTS | Potency, µM (series often up to 46.1 µM), for the others: at the top dose activity, negative = active, usual class: inhibitors | HeLa A3G-eYFP + Vif (tagged APOBEC3G with the HIV-1 protein that degrades it), YFP fluorescence, overnight | DNA dC->dU-editing enzyme APOBEC-3G (Homo sapiens), Q9HC16 | 0.076% of 410,000 active | AID 602310, 2012; also: potency is read from the fitted curve at half-maximal effect; % is scaled to controls: 0 for no effect and ±100 for the full control effect; nearly all actives have a fitted effect of over 60% in size
Target sequence (Q9HC16 whole entry, looked up): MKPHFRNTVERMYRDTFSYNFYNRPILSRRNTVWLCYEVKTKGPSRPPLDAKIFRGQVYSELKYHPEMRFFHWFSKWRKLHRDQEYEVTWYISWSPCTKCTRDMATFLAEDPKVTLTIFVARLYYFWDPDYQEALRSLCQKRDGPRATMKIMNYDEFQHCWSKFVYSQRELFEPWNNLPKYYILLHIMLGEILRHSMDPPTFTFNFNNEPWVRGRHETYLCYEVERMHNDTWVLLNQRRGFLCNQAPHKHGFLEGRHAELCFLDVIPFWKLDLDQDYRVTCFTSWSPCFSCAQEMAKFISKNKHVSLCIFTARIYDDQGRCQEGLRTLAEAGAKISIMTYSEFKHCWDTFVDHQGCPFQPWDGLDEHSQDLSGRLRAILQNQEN
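Read-out is eYFP fluorescence (Ex 488/Em 500-530) from Vif-expressing HeLa A3G-eYFP cells; more signal means A3G escaped Vif-mediated degradation. Cells plated overnight, compound pinned in, incubated overnight at 37 deg C.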
MCF10A rereplic = A quantitative high throughput screen for small molecules that induce DNA re-replication in MCF 10a normal breast cells. MCF 10A DNA re-replication, Hoechst nuclear intensity, 48 h. Potency, µM (top dose mostly 46.1 µM), inactives show at the top dose activity, positive = re-replication, most hits filed as activators. 2.9% of 350,000 active; also: potency is read from the fitted curve at half-maximal effect; % of control where 0% means no effect; nearly all actives have a fitted effect of over 50% in size
Vif-APOBEC3F blk = qHTS for Inhibitors of Vif-A3F Interactions: qHTS; HeLa A3F-eYFP + Vif (tagged APOBEC3F with the HIV-1 protein that degrades it), YFP fluorescence increase; Potency, µM (top dose mostly 46.1 µM), inactives show at the highest dose activity, negative = active; 0.2% of 390,000 active; also: potency is read from the fitted curve at half-maximal effect; % of control where 0% means no effect; nearly all actives have a fitted effect of over 65% in size
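HeLa cells stably expressing Vif plus C-terminally eYFP-tagged A3F were seeded, incubated overnight at 37 deg C, dosed with compound, incubated overnight again at 37 deg C. Yellow fluorescence (Ex 488/Em 500-530) reported blocked Vif-mediated A3F-eYFP degradation.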
Giardia killer = Small Molecules that selectively kill Giardia lamblia: qHTS; Giardia lamblia trophozoite viability; activity change, % at 7.66 µM, hits read low; 0.15% of 340,000 active; AID 540267, 2011; in the data active = activity change below about -80%; inconclusive = between about -30% and that limit;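 also: parasites exposed to compound for two days anaerobically before the ATP read; % is scaled to controls: 0 for no effect and ±100 for the full control effect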
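Compounds were tested on trophozoites seeded at 100 cells/well and held 48 hrs at 37 deg C anaerobically. An ATP-based luminescent kit measured the remaining live cells.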
* hit, by the source's call; [ ] = remark or other dose. Unless noted, calls follow the shape of the dose curve; as a rule, active = well fitted curve in the direction sought with a large enough effect; inconclusive = small, poorly fitted or top-dose-only effect, or another doubt; inactive = no such curve, though single readings can be large; an effect the other way counts as inactive or inconclusive.

CN(C)CCCN(C(=O)CCOc1ccccc1)c1nc2ccc(F)cc2s1 was read as SW480 rereplic inconclusive, IL-1B inflam inh -86*, Vif-A3G inh -22%, MCF10A rereplic inconclusive, Vif-APOBEC3F blk 6% and Giardia killer -29.
For CN1CCN(c2ccc(NC(=O)COc3cccc4ccccc34)cc2)CC1 the results were SW480 rereplic 0%, IL-1B inflam inh -6, Vif-A3G inh 0%, MCF10A rereplic 15%, Vif-APOBEC3F blk -15% and Giardia killer -19.
Screening CN(C)CCC(c1ccc(Cl)cc1)c1ccccn1 (configuration not stated) returned SW480 rereplic inconclusive, IL-1B inflam inh -25, Vif-A3G inh -2%, MCF10A rereplic inconclusive, Vif-APOBEC3F blk 8% and Giardia killer -11.
`Cc1ccccc1N(C(=O)c1snc(C(N)=O)c1N)C(C(=O)NC1CCCCC1)c1ccc(O)cc1` (configuration not stated) gave SW480 rereplic 16µM*, IL-1B inflam inh 0, Vif-A3G inh 0%, MCF10A rereplic inconclusive, Vif-APOBEC3F blk 6% and Giardia killer 11.
O=C(CSc1nc(-c2ccccc2)c2ccccc2n1)Nc1ccc(F)cc1 was read as Vif-A3G inh 3% and Vif-APOBEC3F blk -8%.
For CCO/N=C1\C(=O)N(c2ccccc2)c2ccccc21 the results were SW480 rereplic -6%, IL-1B inflam inh -51*, Vif-A3G inh -1%, MCF10A rereplic -2%, Vif-APOBEC3F blk -1% and Giardia killer inconclusive.
`O=C(NCc1ccccn1)C1CC(c2ccc(Cl)c(Cl)c2)=NO1` (configuration not stated) gave SW480 rereplic 16%, IL-1B inflam inh 33, Vif-A3G inh -17%, MCF10A rereplic 11µM*, Vif-APOBEC3F blk 5% and Giardia killer -4.
Screening COCCCNC(=O)CC(c1cc(OC)c(OC)c(OC)c1)N1Cc2ccccc2C1=O (configuration not stated) returned Vif-A3G inh 1% and Vif-APOBEC3F blk 0%.
Screening COc1cc(Cl)c(C)cc1NC(=O)Cn1ncc2c(=O)oc3ccccc3c21 returned Vif-A3G inh 1% and Vif-APOBEC3F blk -2%.
COc1cc2c(cc1OC)CN(C(=O)c1ccc(N3CCCC3)c([N+](=O)[O-])c1)CC2 was read as SW480 rereplic -5%, IL-1B inflam inh -56*, Vif-A3G inh 0%, MCF10A rereplic 8%, Vif-APOBEC3F blk 7% and Giardia killer -14.
`O=C(OCn1ncc(Br)c(Br)c1=O)c1ccc(F)cc1` gave SW480 rereplic 4.1µM*, IL-1B inflam inh -97*, Vif-A3G inh -15%, MCF10A rereplic 4.6µM*, Vif-APOBEC3F blk 10% and Giardia killer -13.
For BrC(=C\c1ccccc1)/C=N/N1CCN(c2ccccn2)CC1 the results were SW480 rereplic inconclusive, IL-1B inflam inh -85*, Vif-A3G inh 0%, MCF10A rereplic 21µM*, Vif-APOBEC3F blk 1% and Giardia killer 12.
Cn1nccc1NC(=O)CSCC(=O)O was read as SW480 rereplic -54%, Vif-A3G inh -4%, MCF10A rereplic 8.2µM*, Vif-APOBEC3F blk 5% and Giardia killer -11.
`CC1(C)C/C(=N\NC(=S)Nc2ccccc2F)c2cc(O)ccc2O1` gave SW480 rereplic 19%, IL-1B inflam inh -79*, Vif-A3G inh 0%, MCF10A rereplic -14%, Vif-APOBEC3F blk 5% and Giardia killer 9.
COc1ccc(/C=C\c2onc(C)c2S(=O)(=O)N2CCC(C(=O)Nc3ccccc3OC)CC2)cc1 was read as Vif-A3G inh 0% and Vif-APOBEC3F blk 0%.
`Cc1nnc2n1N=CC=C(c1ccccc1)S2` gave SW480 rereplic -17%, IL-1B inflam inh -91*, Vif-A3G inh inconclusive, MCF10A rereplic 17%, Vif-APOBEC3F blk -4% and Giardia killer -4.
Screening O=C(NCc1ccc2c(c1)OCO2)c1cc(-c2ccccn2)nc2ccccc12 returned SW480 rereplic -5%, IL-1B inflam inh -82*, Vif-A3G inh -2%, MCF10A rereplic 6%, Vif-APOBEC3F blk 0% and Giardia killer 5.
Cc1ccc(F)cc1NC(=O)CCNC(=O)c1ccc([N+](=O)[O-])cc1 was read as SW480 rereplic -12%, IL-1B inflam inh -74*, Vif-A3G inh -3%, MCF10A rereplic -6%, Vif-APOBEC3F blk 13% and Giardia killer -1.
COc1ccccc1NC(=O)Nc1ccc(Cc2ccncc2)cc1 was read as SW480 rereplic -3%, IL-1B inflam inh -87*, Vif-A3G inh 2%, MCF10A rereplic inconclusive, Vif-APOBEC3F blk 4% and Giardia killer -13.
COc1ccc(OC)c(NC(=O)Cn2cnc3onc(-c4ccc(Cl)cc4)c3c2=O)c1 was read as Vif-A3G inh 1.3µM* and Vif-APOBEC3F blk -9%.
For CCc1ccc(NC(=O)Cn2cnc3sc(C)c(S(=O)(=O)N4CCN(c5ccccc5OC)CC4)c3c2=O)cc1 the results were Vif-A3G inh 1% and Vif-APOBEC3F blk 2%.
Screening CC(C)c1nnc(NC(=O)C2c3ccccc3Oc3ccccc32)s1 returned SW480 rereplic 0%, IL-1B inflam inh 8, Vif-A3G inh -4%, MCF10A rereplic 28%, Vif-APOBEC3F blk 2% and Giardia killer 0.
For COc1cccc(C(=O)C(C#N)=C(SC)SC)c1 the results were SW480 rereplic inconclusive, IL-1B inflam inh -5, Vif-A3G inh inconclusive, MCF10A rereplic inconclusive, Vif-APOBEC3F blk 6% and Giardia killer 10.
Screening Cc1cc(C#Cc2c(-c3ccccc3)n(C)c3ccccc23)ccc1F returned SW480 rereplic -11%, IL-1B inflam inh 2, Vif-A3G inh -1%, MCF10A rereplic 8.2µM*, Vif-APOBEC3F blk 0% and Giardia killer 3.
For CC1=C(C(=O)O)N2C(=O)[C@@H](NC(=O)[C@@H](N)c3ccc(O)cc3)[C@@H]2SC1 the results were SW480 rereplic -11%[20.6 µM] and MCF10A rereplic -2%[20.6 µM].
